High-throughput results from PubChem.
Abeta rescue: A-beta toxicity reversal in yeast; Potency, µM (highest dose often 46.1 µM), actives largely listed as activators; actives 0.063% (n = 410,000); AID 1347071; yeast expressing A-beta42, growth rescue, OD600, 48 h; response scale: 0% DMSO, 100% iron-clioquinol control; note: nearly all actives have a fitted effect of over 55% in size
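Growth rescue measured by 600 nm absorbance after 48 h yeast culture at 30 C with compound. Values normalized between DMSO and an equimolar ferric chloride plus clioquinol control.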
TDP-43 yeast inh: inhibitors of TDP-43 toxicity in yeast; TDP-43 expressing yeast growth rescue, BacTiter-Glo, 24 h; actives 1.8% (n = 410,000); AID 652104; Potency, µM (doses to about 46.1 µM), for inactives: at the highest dose growth rescue (activation), most hits filed as activators; note: % of control where 0% means no effect; nearly all actives have a fitted effect of over 50% in size
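Galactose-induced TDP-43 yeast, OD600=0.02, compound pinned; 24 hr, 30 deg C; BacTiter-Glo luminescence for growth. Inhibitors of TDP-43 toxicity read as activators.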
Mito fusion act: inhibitors of mitochondrial division or activators of mitochondrial fusion. Potency, µM (doses to about 46.1 µM), for inactives: top-dose growth rescue (activation), usual class: activators. actives 0.23% (n = 320,000). S. cerevisiae fusion-defective mutant growth rescue, CellTiterGlo 48 h. AID 485298; note: % of control where 0% means no effect; nearly all actives have a fitted effect of over 45% in size
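Luminescent cell viability in 1536-well qHTS format served as the measure of rescued growth in ts fusion-mutant S. cerevisiae cultured on non-fermentable YPEG for 48 hours at 37C.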
aSyn rescue: rescues yeast growth from alpha-synuclein toxicity; actives 0.14% (n = 370,000); Yeast expressing alpha-synuclein, growth rescue, BacTiter-Glo, 24 h; Potency, µM (highest dose often 46.1 µM), without a hit: top-dose growth rescue (activation), actives largely listed as activators; note: % of control where 0% means no effect; nearly all actives have a fitted effect of over 65% in size
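Screening used galactose-induced yeast with toxic alpha-synuclein levels, exposed to compound for 24 hr at 30 deg C. Cell growth, read with BacTiter-Glo luminescence, gave the measured signal.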
FUS suppressor: suppressors of FUS proteinopathy in yeast | S. cerevisiae FUS-expressing, growth rescue, OD600, 24 h | Potency, µM (doses to about 76.6 µM), hits mostly activators | actives 0.24% (n = 390,000) | AID 1347120;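 note: plate controls were DMSO vehicle for no effect and reference control for full effect; nearly all actives have a fitted effect of over 55% in size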
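Yeast expressing FUS under galactose induction, OD 0.005 in 2% galactose medium; compounds in a dilution series, 24 h at 30C. Growth rescue by absorbance at 600 nm; CP55940 positive control, DMSO negative.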
Active calls of the source: *; i = inactive; u = inconclusive; x = not tested or not shown; ! = a repeat was not active. The list is not random: actives were taken first. Their share in the collection is about 2.2%. Calls come from the whole dose curve; as a rule, active = well fitted curve in the direction sought with a large enough effect; inconclusive = small, poorly fitted or top-dose-only effect, or another doubt; inactive = no such curve, though single readings can be large; an effect the other way counts as inactive or inconclusive. Potency is the fitted concentration of half-maximal effect.

SMILES	Abeta rescue	TDP-43 yeast inh	Mito fusion act	aSyn rescue	FUS suppressor
COc1ccc(CNC(=O)CCSCc2cccc(Cl)c2)cc1	i	24%	4%	9%	i
O=C1c2ccccc2C(=O)c2c1oc(C(F)(F)F)c2C(=O)c1ccccc1	i	3.5µM*	-25%	-49%	x
O=C(NCC1CCCO1)c1cc2c([nH]c3ccccc32)c(-c2cccc(Br)c2)n1 (configuration not stated)	i	10µM*	1%	16%	u
CCOC(=O)C(=O)Nc1c(C(=O)Nc2cccc(F)c2)oc2ccccc12	i	5%	x	x	i
Cc1ccc(CC2(C)C(=O)Nc3c(Cl)cccc32)cc1 (configuration not stated)	i	-3%	x	6.3µM*	i
CCOC(=O)c1sc2nc(CC(=O)OC)nc(NCc3ccco3)c2c1C	i	20%	11%	4%	x
CCOC(=O)Cc1c(-c2cccc(Cl)c2)nc2c3ccccc3ccn12	i	13µM*	x	1%	i
COc1cc(C=C2CCCC(=Cc3ccc(OCC4CO4)c(OC)c3)C2=O)ccc1OCC1CO1 (configuration not stated)	i	0%	x	0%	i
Cc1ccc(C)c(Cn2c(-c3cccs3)nc3ccccc32)c1	i	20µM*	x	x	i
CC[C@@H]1C(c2ccccc2)=NN(c2ccc(Br)cc2)[C@H]1C(=O)N1CCOC1=O	i	u	x	u	i
C[C@H]1CN([C@@H](C)CO)C(=O)CCCn2nncc2CO[C@H]1CN(C)C(=O)Nc1ccc2c(c1)OCO2	i	u	x	6%	i
C[C@@H]1CN([C@@H](C)CO)C(=O)c2cc(-c3ccncc3)cnc2O[C@H]1CN(C)C(=O)c1cccc(F)c1	i	0%	x	-8%	i
COc1ccc2oc(C(=O)N3CCN(S(=O)(=O)c4ccc(F)cc4)CC3)c(C)c2c1	i	u	x	2%	i
COC(=O)CS(=O)(=O)c1nc2ccccc2nc1N1CCCCC1	i	20µM*	x	x	i
COc1ccc2c(c1)-c1c(ssc1=S)C(C)(C)N2	i	18µM*	4%	2%	i
Cc1ccc(S(=O)(=O)N2CCN(c3ncnc4scc(-c5ccccc5)c34)CC2)cc1	i	16%	x	9%	x
O=C(NCCCc1ccccc1)c1nn(-c2ccccc2)nc1CO	i	27%	x	x	i
Fc1ccccc1Cn1c(-c2ccccc2)nc2ccccc21	i	22µM*	x	x	i
COc1cccc(-c2cc3nc(C)cc(N4CCN(C(=O)c5ccoc5)CC4)n3n2)c1	i	0%	x	-1%	i
O=C(NCc1ccc(Cl)cc1)C1CCCN(c2ncccn2)C1 (configuration not stated)	x	x	x	x	i
CCCOc1ccc(F)cc1-c1cc(C(=O)NCc2ccccc2OC)[nH]n1	i	35µM*	x	19%	i
CCCN(CC(=O)Nc1cc(Cl)cc(Cl)c1)CC(=O)Nc1ccc(F)c(F)c1F	u	28µM*	-24%	3%	i
O=C(NCc1cccc(Cl)c1)c1ccc2c(c1)OCCO2	i	10µM*	22%	1%	i
O=C(NCc1cccs1)c1ccc2c(c1)sc1nc(-c3ccccc3)cn12	i	-10%	x	x	i
Cc1ccnc2cc(Cl)c(Cl)cc12	x	x	x	4%	x
SMILES	Abeta rescue	TDP-43 yeast inh	Mito fusion act	aSyn rescue	FUS suppressor
Clc1ccc(-c2nnc(C3CCCCC3)o2)cc1	i	11µM*	u	-3%	i
Cc1ccc(S(=O)(=O)NCCc2csc(-c3cccc(F)c3)n2)cc1	i	18µM*	x	x	i
COC(=O)C[C@H]1C=C[C@@H](NC(=O)Cc2cccnc2)[C@@H](CO)O1	i	14%	x	-5%	i
COc1ccc(C2Nc3ccccc3C(=O)N2Cc2ccco2)cc1COc1c(C)cccc1C (configuration not stated)	x	x	x	2%	x
C#CCOc1c(Cl)cc(/C=C2/C(=O)ON=C2C)cc1OC	i	16µM*	8%	-9%	i
O=C(CS(=O)(=O)c1nc(-c2ccc(Cl)cc2)cn1-c1ccccc1)Nc1ccc(F)cc1F	i	14µM*	x	x	u
CC(=O)Oc1ccccc1C1=NN(C(=O)/C=C/c2ccccc2)C(c2ccccc2)C1 (configuration not stated)	i	16%	16µM*	8%	u
O=S(Cc1ccc(Br)cc1)Cc1nnc(SCc2ccc(Cl)cc2)n1-c1ccccc1 (configuration not stated)	i	6.3µM*	-14%	u	x
O=C(NCc1ccc2c(c1)CCN2C(=O)c1ccncc1)c1cccc(Cl)c1	i	13%	x	x	i
CCOc1ccccc1NC(=O)NNC(=O)c1ccc2ccccc2c1	i	17%	-3%	2%	i
CC1(C)Cc2cccc(C(=O)Nc3ccc(F)cc3F)c2O1	i	20µM*	9%	-12%	i
Cc1ccc(C)c(CN2C(=O)c3ccccc3S(=O)(=O)c3ccc(C(=O)N4CCCC4)cc32)c1	i	22%	x	x	u
NC(=NCCCCCCN=C(N)/N=C(\N)Nc1ccc(Cl)cc1)/N=C(\N)Nc1ccc(Cl)cc1	i	25µM*!	-36%	-59%	i
Nc1nc(Nc2ccccc2Br)nc(C(F)(F)F)n1	i	18µM*	3%	-5%	i
COCC(C)n1c(SCC(=O)NC(=O)NC2CCCC2)nc2ccccc2c1=O (configuration not stated)	i	19%	11%	0%	i
Cc1nc(NC(=O)/C=C/c2ccccc2)n[nH]1	i	22µM*	4%	u	i
CCN1CCN(Cc2ccc(NC(=O)c3cc(NC(=O)c4ccc5n[nH]nc5c4)cc(OC)c3)cc2C(F)(F)F)CC1	i	17%	-3%	-6%	i
Nc1ccc2nc(-c3ccc(-c4nc5ccc(N)cc5[nH]4)cc3)[nH]c2c1	u	14µM*	1%	9%	i
CCNC(=S)N/N=C/c1cc(C)ccc1C	4.5µM*	22%	-1%	2%	i
CC1(C)C2CCC1(C)C(NC(=O)COC(=O)c1ccc(S(C)(=O)=O)c([N+](=O)[O-])c1)C2 (configuration not stated)	x	x	x	2%	x
COCCn1cnnc1SCC(=O)Nc1sc2c(c1C#N)CCC2	i	4%	-3%	-1%	x
COc1ccc(-c2csc(C(C)(O)c3cccc(F)c3)n2)cc1OC (configuration not stated)	i	35µM*	x	-1%	i
Cc1ccccc1C(=O)Nc1sc2c(c1C(=O)N1CCC(C)CC1)CCC(C)C2 (configuration not stated)	i	27%	x	x	i
CCC(C)(C)NC(=O)C(c1ccc(F)cc1)N(CCOC)C(=O)CCC(=O)Nc1nccs1 (configuration not stated)	i	-2%	3%	4%	i
O=C(O)c1ccc(N/N=C/c2ccc(-c3cc(Cl)ccc3Cl)o2)cc1	i	29%	3%	-5%	u
